AC50 and outcome data for 13 compounds are collected here from PubChem BioAssay (EPA / NIEHS).

Values joined by “and” are separate entries in the source; they are usually repeats but may differ in a detail not shown here. Equal entries are not always repeated. Records with an inconclusive call do not appear. Active and inactive are the calls of the source. The calls were made as follows: active = hit-call score of the fitted dose curve at least 0.9, where 1 is the maximum; inconclusive = response in the unintended direction; inactive = score below 0.9.

Chain of Peroxisome proliferator-activated receptor gamma (Homo sapiens) (P37231 whole entry, looked up): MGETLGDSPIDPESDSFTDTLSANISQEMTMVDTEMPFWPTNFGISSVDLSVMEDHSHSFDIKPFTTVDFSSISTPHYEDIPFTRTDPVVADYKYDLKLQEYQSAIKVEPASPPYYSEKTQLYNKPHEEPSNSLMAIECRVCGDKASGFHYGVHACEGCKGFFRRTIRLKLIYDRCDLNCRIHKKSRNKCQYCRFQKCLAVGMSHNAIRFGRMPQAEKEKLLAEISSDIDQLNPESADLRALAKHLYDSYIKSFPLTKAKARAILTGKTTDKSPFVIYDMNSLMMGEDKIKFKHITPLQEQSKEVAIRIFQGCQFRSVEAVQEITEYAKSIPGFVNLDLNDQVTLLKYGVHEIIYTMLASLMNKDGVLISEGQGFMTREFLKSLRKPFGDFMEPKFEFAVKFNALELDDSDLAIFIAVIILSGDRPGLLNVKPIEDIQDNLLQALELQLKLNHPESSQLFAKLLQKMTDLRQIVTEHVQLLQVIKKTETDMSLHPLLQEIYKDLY

In this assay the target is Peroxisome proliferator-activated receptor gamma (Homo sapiens) (UniProt P37231). In words: ATG_hPPARg_XSP2: Attagene TRANS-FACTORIAL Multi-Species (XSP2) HepG2 Assay for human Peroxisome Proliferator-activated Receptor gamma (PPARg) (AID 2283829).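 Also: actives raise reporter mRNA above DMSO so AC50 reflects PPARg activation.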 The protocol:
ATG_XSP2_multi-species_TRANS is a cell-based, multiplexed assay created by modifying the existing Attagene TRANS-FACTORIAL system to include a panel of nuclear receptors from some or all the following species: human (Homo sapiens), mouse (Mus musculus), frog (Xenopus laevis), zebrafish (Danio rerio), chicken (Gallus gallus), and turtle (Chrysemys picta). The ECOTOX-FACTORIAL format uses HepG2, a human liver cell line, with measurements taken at 24 hours after chemical dosing in a 24-well plate. Xsp2 included 3 nM 6-alpha-fluorotestosterone and 1.5 nM norgestrel to stimulate the androgen receptor.ATG_hPPARg_XSP2 is one of 29 assay components measured or calculated from the ATG_XSP2_multi-species_TRANS assay. It is designed to make measurements of mRNA induction, a form of inducible reporter, as detected with fluorescence intensity signals by Reverse transcription polymerase chain reaction (RT-PCR) and Capillary electrophoresis technology.The assay endpoint ATG_hPPARg_XSP2 was analyzed in the positive analysis fitting direction relative to DMSO as the negative control and baseline of activity. Using a type of inducible reporter, measures of mRNA for gain-of-signal activity can be used to understand the reporter gene at the transcription factor-level as they relate to the gene PPARg. Furthermore, this assay endpoint can be referred to as a primary readout, because this assay has produced multiple assay endpoints where this one serves a reporter gene function. To generalize the intended target to other relatable targets, this assay endpoint is annotated to the nuclear receptor intended target family, where the subfamily is non-steroidal.
Human liver HepG2 cells are transiently transfected with multiple reporter transcription units (MRTUs) in 6-well plates using FuGene 6 reagent (Roche; 3 ml FuGene/1 mg DNA). The MRTU constructs are regulated by a cis-regulating element (promoter). […] A major difference between the CIS and TRANS system is that in CIS activities of endogenous TFs are measured, whereas the TRANS assay evaluates changes in activities of exogenous, chimeric NR-Gal4 proteins. […] At the end of 24 hour incubation, total RNA was isolated using TriZol reagent (Invitrogen). The isolated RNA is then reverse-transcribed using oligo(dT) primer and Mo-MLV reverse transcriptase (Invitrogen) with DNAse I (Ambion) treatment for 30 min. The one-tenth of the produced cDNA was amplified by PCR using Taq DNA polymerase (Invitrogen) and two reporter sequence-specific primers. The PCR products were fluorescently labeled by primer extension with 6-arboxyfluorescein (6-FAM) 5'-labeled reporter sequence-specific primer (2 min at 95 C, 20 s at 68 C and 10 min at 72 C) and these products were digested with 5U of HpaI (New England Biolabs) for 2h at 37 C. The fragments were purified using Qiaquick PCR columns (Qiagen), analyzed on an ABI 3130xL genetic analyzer (Applied Biosystems) with peak positions identified by using a set of X-rhodamine (ROX)-labeled MapMarker1000 molecular weight standards (BioVentures). The raw capillary electrophoresis data was processed using Attagraph software (Attagene).
As to `Oc1ccc(-c2ccccc2)cc1`, the AC50 is 63.1 µM (active) and 100 µM (active).

For the compound `CC1(C)CCC(Cc2ccc(Cl)cc2)C1(O)Cn1cncn1` (stereo not drawn), the outcome was inactive.

Regarding `CC(=O)C=C(C)C`, the outcome was inactive.

For `O=S(=O)(c1ccc(Cl)cc1)c1ccc(Cl)cc1`, the AC50 was 11.4 µM (active) and 6.91 µM (active).

Take `CC12CC1(C)C(=O)N(c1cc(Cl)cc(Cl)c1)C2=O` (stereo not drawn): the result was inactive.

Consider `Clc1ccc(C2(Cn3cncn3)CC(Br)CO2)c(Cl)c1` (stereo not drawn), for which the compound was classed as inactive.

Turning to `C[C@]12CC[C@H](O)CC1=CC[C@@H]1[C@@H]2CC[C@]2(C)C(=O)CC[C@@H]12`, the compound was classed as inactive.

On to `COP(=O)(OC)O/C(=C\Cl)c1cc(Cl)c(Cl)cc1Cl`, for which the concentration at half-maximal activity (AC50) was 15 µM (active).

Consider `O=C1C2(Cl)C3(Cl)C4(Cl)C(Cl)(Cl)C5(Cl)C3(Cl)C1(Cl)C5(Cl)C24Cl` (stereo not drawn), for which the compound was called inactive.

As to `C[C@]12CCC(=O)C[C@@H]1CC[C@@H]1[C@@H]2CC[C@]2(C)[C@@H](O)CC[C@@H]12`, the compound was classed as inactive.

As for `Oc1c(I)cc(I)cc1I`, the AC50 is 12 µM (active) and 10.4 µM (active).

For `CC(C)C1CCC(Cc2ccc(Cl)cc2)C1(O)Cn1cncn1` (stereo not drawn), the half-maximal activity concentration (AC50) is 3.93 µM (active).

Take `C[C@H]1CCCC(=O)CCC/C=C/c2cc(O)cc(O)c2C(=O)O1`: the result was inactive.

One may read the AC50 as the concentration giving half of the maximal activity seen.
